The record followed here is PubChem BioAssay AID1565 (Sanford-Burnham Center for Chemical Genomics, 2009).

For orientation: inhibition means the drop in the measured response relative to a control, in per cent.

Among all 290,000 compounds or so, about 3,200 (1.1%) were called active. This excerpt belongs to a sample that is enriched for actives. Unmarked numbers belong to inactive results. Cut-off read from the data, not from the text of the source: active = inhibition above about 60%; inactive = the rest. Peptide text beside a SMILES is read from it.

For the experiment, the target named is Phosphoethanolamine/phosphocholine phosphatase (Homo sapiens) (UniProt Q8TCT1). Kind of experiment: PubChem AID 1565. Conditions: recombinant PHOSPHO1, absorbance phosphatase assay; at 13.3 µM; stronger effect = higher value.
Sequence of Phosphoethanolamine/phosphocholine phosphatase (Homo sapiens) (Q8TCT1 whole entry, looked up): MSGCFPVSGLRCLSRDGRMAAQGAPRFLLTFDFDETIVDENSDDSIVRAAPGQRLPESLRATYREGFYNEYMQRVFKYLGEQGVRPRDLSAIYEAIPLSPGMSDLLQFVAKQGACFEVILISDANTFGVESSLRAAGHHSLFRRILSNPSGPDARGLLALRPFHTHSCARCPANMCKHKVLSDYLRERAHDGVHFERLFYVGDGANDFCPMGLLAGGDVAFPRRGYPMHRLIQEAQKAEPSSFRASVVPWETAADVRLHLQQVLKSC
As to `COc1ccc(Cl)cc1NC(=O)CN(C)C(=O)CCCc1c[nH]c2ccccc12`, the inhibition is 9.8%. For `CCCCCCC(=O)Nc1nc(C)c(-c2csc(Nc3cc(Cl)ccc3OC)n2)s1`, the inhibition was 96.2% (active). The figure for `Cc1ccc(OCc2cc(C(=O)N(C)CCn3ccnc3C)no2)cc1C` is 25%; for `COc1ccccc1NC(=O)C1CCCN1S(=O)(=O)c1ccc(Cl)cc1` (configuration not stated) it is 0%.

As to `COc1ccc(Cc2n[nH]c(=S)n2NC(=O)Nc2ccc(C)cc2)cc1`, the inhibition is 36.2%. As to `CCOC(=O)c1c(-n2cnnn2)sc(C)c1C`, the inhibition is 98.7% (active). Regarding `Cc1cnc(NC(=O)c2ccc(Cl)nc2)s1`, the inhibition is -16.6%. To `COC(=O)c1ccc(/C=C2/C(=O)Oc3ccccc32)cc1` belongs 32.5%. `Cc1cccc(-c2noc(-c3ccc(F)cc3)n2)c1`: the inhibition is -3.7%. For the compound `Cc1ccc(NC(=O)N2CCC(O)(c3cccnc3)CC2)cc1`, the inhibition was 1%.

As to `O=C(NC1CCCC1)C(=O)c1c[nH]c2ccccc12`, the inhibition is 62.6% (active).

As for `O=C1C(=O)N(CCN2CCOCC2)C(c2cccc(Cl)c2)/C1=C(/O)c1ccc2c(c1)OCO2` (configuration not stated), the inhibition is 24%. As to `Cc1ncn(C23CC4CC(CC(O)(C4)C2)C3)n1`, the inhibition is 12.9%. The figure for `CCCNC(=O)C(=O)Nc1cc2c3c(c1)CCC(=O)N3CCC2` is 54.7%; for `CN(c1ccccc1)S(=O)(=O)c1ccc2[nH]c(=O)[nH]c2c1` it is 2.8%; for `COc1cc(CC(=O)NCc2cccs2)cc(OC)c1OC` it is 1%.

Regarding `COc1cc(C(=O)OC2CCOC2=O)c([N+](=O)[O-])cc1OC` (configuration not stated), the inhibition was 32.3%. Regarding `COC(=O)[C@@H]1CC(O)CN1C(=O)C12CC3CC(CC(C3)C1)C2` (some centres not stated), the inhibition is 24.2%. On to `O=C1CC(Sc2ncn[nH]2)C(=O)N1c1ccccc1` (configuration not stated), for which the inhibition is 97.9% (active). To `COC(=O)C1=C(C)NC(=O)/C1=C/c1ccc(CNS(=O)(=O)c2ccc(C)cc2)o1` belongs 41.2%.

In the case of `O=C(Nc1ccc2ccccc2c1)/C(=C/c1cccc(Br)c1)NC(=O)c1ccco1`, the inhibition was -2.2%. The figure for `CC(=O)c1ccc(OCCN2CCOCC2)cc1` is -11.5%; for `O=c1[nH]c2ccc(S(=O)(=O)N3CCCC3)cc2[nH]1` it is 39.1%. Turning to `CCn1cc(CCC(=O)NCc2ccc(F)cc2)c2ccccc21`, the inhibition was 38.1%. To `C=CCn1c(SCc2cc(C(=O)OC)c(C)o2)nnc1-c1ccncc1` belongs 86.5% (active); to `O=C(COC(=O)c1ccc(F)cc1)NCCCc1ccccc1`, 24.1%. The figure for `COc1ccc(-c2nnc(SCC(=O)c3cccs3)o2)c(OC)c1` is 28.9%. To `O=C(C1CC(=O)N(c2ccc(F)cc2)C1)N1CCN(c2ccccc2)CC1` (configuration not stated) belongs 42.6%. Consider `Cc1ccc(C(=O)Nc2nnc(-c3cccs3)s2)cc1C`, for which the inhibition is 60.1% (active).

On to `Cn1cc(S(=O)(=O)Nc2ccc(Cl)cc2Cl)c(=O)n(C)c1=O`, for which the inhibition is 20.2%. The figure for `CNC(=O)C1CCN(S(=O)(=O)c2c(C)noc2/C=C/c2cccc(C)c2)CC1` is 34.4%; for `Cc1ccc(-c2csc3nnc(SCC(=O)NCc4ccco4)n23)cc1` it is 17.6%. The figure for `O=C(CSc1nnnn1C1CCCC1)N1CCCCC1` is 30.7%; for `O=C(Nc1cn(-c2ccccc2)nc1-c1ccccc1)c1ccccc1` it is -2.5%. To `O=C(CCc1nnc2ccc(NCc3ccco3)nn12)Nc1cc(F)ccc1F` belongs 19.9%; to `CCOc1ccc(NC(=O)CCC(=O)NNC(=O)NC2CCCCC2)cc1`, -0.6%; to `CCOc1ccc(S(=O)(=O)Nc2ccc(S(=O)(=O)Nc3cc(OC)ccc3OC)cc2)cc1`, -2.6%.

For the compound `Cc1cccnc1NC(=O)c1cccc(S(=O)(=O)N2CCN(c3ccc(F)cc3)CC2)c1`, the inhibition is 27%.

Take `O=C1/C(=C/c2ccc(F)cc2)SC(=S)N1CCCC(=O)N1CCCCC1CCO` (configuration not stated): the inhibition was 38.5%. As for `O=C(c1cccc([N+](=O)[O-])c1)N1CCN(Cc2ccccc2)CC1`, the inhibition is 18.4%. The figure for `CCCOc1cccc(C(=O)Nc2ccccc2C(=O)N2CCN(C)CC2)c1` is 24%; for `O=C(CN(C(=O)c1csnn1)c1ccc(Br)cc1)NC1CCCC1` it is 26.9%; for `Cc1cc(OCc2cc(C(=O)NCc3cc(C(C)C)no3)no2)cc(C)c1Cl` it is 22.6%.

Consider `COc1ccc(C)cc1-n1nnnc1SCC(=O)c1cc(C)n(Cc2ccco2)c1C`, for which the inhibition was 90.1% (active). Take `CC1=C/C(=N\OS(=O)(=O)c2ccccc2)C=CC1=O`: the inhibition is -13.3%. On to `CCOc1ccc(OCc2cccc(C(=O)N(CC)CC)c2)cc1`, for which the inhibition is -26.2%. To `S=c1[nH]nc(COc2ccccc2)n1-c1ccccc1` belongs -11.2%; to `Cc1ccc(S(=O)(=O)N2CCN(C(=O)N3CCOCC3)CC2)c(C)c1`, -7.3%; to `COc1ccc(CN2CCC(n3nccc3NC(=O)CCCc3ccccc3)CC2)cc1C`, 37.7%. To `Cc1cccc(N=C2NN=C(c3c[nH]c4ccccc34)CS2)c1` belongs -2%.

On to `S=c1[nH]cc(-c2ccc(Cl)cc2)n1-c1ccccc1`, for which the inhibition was 69.5% (active). The figure for `CS(=O)(=O)c1ccc(-c2nnn(CC(=O)Nc3ccc4c(c3)OCCO4)n2)cc1` is 11%; for `CCCCn1c(=S)[nH]c2ccccc2c1=O` it is -12.1%; for `FC(F)(F)c1cccc(Cc2noc(CN3CCC(N4CCCCC4)CC3)n2)c1` it is 51.8%. In the case of `CSc1nnc(-c2ccncc2)n1CCCN1CCCC1=O`, the inhibition was 86.5% (active). Turning to `O=C(N/N=C/c1ccccn1)c1cccc(NC(=O)c2ccc(Cl)cc2)c1`, the inhibition is 41.5%.

Regarding `O=C(c1ccccc1)N1CCC(CC2CC(c3ccc(Cl)cc3)=NO2)(C(=O)NCC2CCCCC2)CC1` (configuration not stated), the inhibition was -1.7%.

As to `Cc1ccc(NC(=O)C2CC2c2ccccc2)cc1` (configuration not stated), the inhibition was 39.5%. For the compound `N=c1c2c3c(sc2ncn1N)CCCC3`, the inhibition is 24.8%.

As for `CCCC(C)c1nnc(NC(=O)C2CC(=O)N(c3ccc(OCC)cc3)C2)s1` (configuration not stated), the inhibition was 36.2%.

As for `O=C(CSc1nnc(Cc2ccccc2)n1-c1ccccc1)N1CCOCC1`, the inhibition is -9.6%. `Cc1cc(-c2ccc(C)c(S(=O)(=O)Nc3ccc(S(N)(=O)=O)cc3)c2)on1`: the inhibition was 44.5%.

On to `Cc1cc(C)c(SCCc2ccncc2)c(C)c1`, for which the inhibition is 24.1%.

For the compound `Cc1ccc2nc(N3C(=O)C(O)=C(C(=O)c4ccco4)C3c3cccc(O)c3)sc2c1` (configuration not stated), the inhibition was 40.5%. On to `Cc1cccnc1CCNC(=O)C1CCC(=O)N(Cc2cccc(F)c2)C1` (configuration not stated), for which the inhibition is 24%. The figure for `C/C(=N\Nc1cccc(C(=O)O)c1)c1ccc2c(c1)Nc1ccccc1S2` is 81.3% (active); for `O=C(NCc1ccc(Cl)cc1)c1cc2c(nc3sccn32)s1` it is 66.1% (active); for `Cc1cccc(NC(=O)c2sc3nc4c(c(-c5ccco5)c3c2N)CCC4)c1` it is 67.5% (active). For the compound `S=c1[nH]nc(CSCc2ccc(Cl)cc2Cl)n1-c1ccccc1`, the inhibition is 34.7%. The figure for `Cc1cc(C)n2nc(SCC(N)=O)nc2n1` is 35.9%. Turning to `O=C(CC1SC(=Nc2ccccc2F)N(CCN2CCOCC2)C1=O)Nc1ccc(F)cc1F` (configuration not stated), the inhibition is 64.7% (active). As for `O=C(CNc1cccc(S(=O)(=O)N2CCCCC2)c1)Nc1ccccc1F`, the inhibition is 42.8%. The figure for `O=C(Nc1ccncc1)c1ccc([N+](=O)[O-])cc1Cl` is 15.6%. The figure for `Cc1c(NC(=O)c2coc(=O)c(Br)c2)c(=O)n(-c2ccccc2)n1C` is -69.6%; for `CCOC(=O)C1=NN(c2ccc(Cl)cc2)/C(=C/C2=NCCc3cc(OC)c(OC)cc32)S1` it is 63.1% (active).

As for `CCOc1ccc(C(=O)COC(=O)c2ccc(-n3cnnn3)cc2)cc1`, the inhibition was 13.7%. To `O=C(NCCOc1cccnc1)c1ccc(OC2CCN(Cc3ccccn3)CC2)cc1` belongs 13.7%.

For `O=C(c1ccc(CS(=O)(=O)c2ccccc2)o1)N1CCN(c2ccccc2)CC1`, the inhibition is 2.1%. With `S=C(NCCc1ccccc1)Nc1ccccc1`, the inhibition is 22.6%. In the case of `CCCSc1nc2sc3c(c2c(=O)n1-c1ccc(OC)cc1)CCN(C)C3`, the inhibition is 31.6%. Take `O=c1/c(=C/c2ccc(CNS(=O)(=O)c3ccccc3)o2)sc2n1CCN=2`: the inhibition was 97.8% (active). To `O=C(CNC(=O)c1ccccc1)NCC(=O)OCC(=O)c1ccccc1` (HELM PEPTIDE1{[O=C(c1ccccc1)[*:2]].G.G.[O=C(CO[*:1])c1ccccc1]}$$$$V2.0) belongs 27.8%. The figure for `O=C(CSc1nc(C2CC2)nc2ccccc12)Nc1cccc(O)c1` is 15.1%; for `C=CCCC(=O)Nc1nc(C)c(-c2csc(Nc3ccc(Cl)cc3)n2)s1` it is -1.4%.

As for `CN(NS(=O)(=O)c1cccs1)c1ncc(C(F)(F)F)cc1Cl`, the inhibition was 33.5%. To `Cc1ccc(-n2nc3c(=O)n(C(C)C(=O)NCc4ccc5c(c4)OCO5)nc(C)c3c2C)cc1` (configuration not stated) belongs 18.3%; to `O=C(Nc1ccc(C2CC2(Cl)Cl)cc1)c1cccc([N+](=O)[O-])c1` (configuration not stated), -31.5%; to `CC(C)c1ccc(S(=O)(=O)NC2CCCC2)cc1`, 24%.

With `O=C(Nc1ccc(Cl)c(Cl)c1)N1CC=C(c2ccccc2)CC1`, the inhibition was 61.1% (active). The figure for `CCCc1nn2c(=O)cc(CSCC(=O)Nc3cccc(C)c3)nc2s1` is 24%; for `OC(COc1ccc2ccccc2c1)CN1CCOCC1` (configuration not stated) it is 8%; for `Nc1nnc(SCn2nnc3ccccc3c2=O)s1` it is 16.1%. To `Cc1ccc(C)c(NC(=O)c2cc(-c3cc(C)cc(C)c3O)n[nH]2)c1` belongs 41.9%. The figure for `NC(=O)c1c(NC(=O)CSc2nc(N)cc(=O)[nH]2)sc2c1CCCC2` is 12.9%; for `CCn1c(SCCC(C)C)nnc1-c1c[nH]c2ccccc12` it is 0.7%; for `Cc1c(S(=O)(=O)NC(C)c2ccccc2)c(=O)n(C)c(=O)n1C` (configuration not stated) it is -5.4%.

For the compound `CCOC(=O)N1CCN(CC(=O)Nc2ccc(F)cc2)CC1`, the inhibition was 60.1% (active).
